PubChem BioAssay AID1159580 (chemical genetic matrix, 2015)
Where “and” joins values, the source holds several entries; their conditions need not be identical. Equal values may be shown once. The whole screen tested about 5,500 compounds, of which about 2,000 (36%) were called active. Inconclusive results (about 18%) are left out. No stated cut-off is given here; in the data, active means normalized growth mostly below about 0.91 (no sharp cut-off); inconclusive means no clear call, values can overlap the other calls; inactive means mostly above about 0.92. The list shows a part of the results.

Test: chemical genetic growth profiling, strain panel (AID 1159580);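 further: tested at 20 µM; growth read once vehicle control cultures reached saturation at 30 °C; 1 = growth at the plate median or of vehicle wells; lower values mean less growth of the strain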
Settings: growth OD

Measured: normalized growth

CC(=O)OC/C=C(C)/C=C/C=C(C)/C=C/C1=C(C)CCCC1(C)C
inactive: S. cerevisiae deletion strains, locus YAL013W, strain DEP1, hits give low values 1.02 | S. cerevisiae deletion strains, locus YBR021W, strain FUR4, hits give low values 1.03 | S. cerevisiae deletion strains, locus YBR229C, strain ROT2, hits give low values 1.02 | S. cerevisiae deletion strains, locus YCL029C, strain bik1, hits give low values 1 | S. cerevisiae deletion strains, locus YDL035C, strain GPR1, hits give low values 1.01 | S. cerevisiae deletion strains, locus YDL074C, strain BRE1, hits give low values 1.03 | S. cerevisiae deletion strains, locus YDL101C, strain DUN1, hits give low values 1.03 | S. cerevisiae deletion strains, locus YDL134C, strain PPH21, hits give low values 1 | S. cerevisiae deletion strains, locus YDL185W, strain tfp1, hits give low values 0.992 | S. cerevisiae deletion strains, locus YDL192W, strain arf1, hits give low values 0.994 | S. cerevisiae deletion strains, locus YDR101C, strain arx1, hits give low values 0.988 | S. cerevisiae deletion strains, locus YDR150W, strain NUM1, hits give low values 1.01 | S. cerevisiae deletion strains, locus YDR162C, strain NBP2, hits give low values 1.01 | S. cerevisiae deletion strains, locus YDR318W, strain mcm21, hits give low values 1 | S. cerevisiae deletion strains, locus YDR388W, hits give low values 0.994 | S. cerevisiae deletion strains, locus YDR502C, strain sam2, hits give low values 0.996 | S. cerevisiae deletion strains, locus YEL061C, strain CIN8, hits give low values 1.02 | S. cerevisiae deletion strains, locus YER110C, hits give low values 0.992 | S. cerevisiae deletion strains, locus YER155C, strain BEM2, hits give low values 1.02 | S. cerevisiae deletion strains, locus YER167W, strain BCK2, hits give low values 1.02 | S. cerevisiae deletion strains, locus YGL078C, strain dbp3, hits give low values 0.982 | S. cerevisiae deletion strains, locus YGL086W, strain mad1, hits give low values 1 | S. cerevisiae deletion strains, locus YGL248W, strain PDE1, hits give low values 1.03 | S. cerevisiae deletion strains, locus YGR078C, strain PAC10, hits give low values 1.04 | S. cerevisiae deletion strains, locus YGR135W, strain pre9, hits give low values 0.984 | S. cerevisiae deletion strains, locus YGR252W, strain gcn5, hits give low values 0.982 | S. cerevisiae deletion strains, locus YHR030C, strain SLT2, hits give low values 1.02 and 1.06 | S. cerevisiae deletion strains, locus YHR079C, strain IRE1 (second series), hits give low values 1 | S. cerevisiae deletion strains, locus YHR079C, strain IRE1, hits give low values 1.06 | S. cerevisiae deletion strains, locus YHR094C, strain hxt1, hits give low values 0.991 | S. cerevisiae deletion strains, locus YHR129C, strain ARP1, hits give low values 1.02 | S. cerevisiae deletion strains, locus YHR200W, strain rpn10, hits give low values 0.999 | S. cerevisiae deletion strains, locus YIL066C, strain RNR3, hits give low values 1.02 | S. cerevisiae deletion strains, locus YIL073C, strain SPO22, hits give low values 1.02 | S. cerevisiae deletion strains, locus YIL125W, strain kgd1, hits give low values 0.992 | S. cerevisiae deletion strains, locus YIR030C, strain dcg1, hits give low values 0.994 | S. cerevisiae deletion strains, locus YJL095W, strain BCK1, hits give low values 1.05 and 1.04 | S. cerevisiae deletion strains, locus YJL134W, strain LCB3, hits give low values 1.02 | S. cerevisiae deletion strains, locus YJL168C, strain set2, hits give low values 0.999 | S. cerevisiae deletion strains, locus YJL187C, strain SWE1 (second series), hits give low values 1.02 | S. cerevisiae deletion strains, locus YJR043C, strain POL32, hits give low values 1.02 | S. cerevisiae deletion strains, locus YJR066W, strain TOR1, hits give low values 0.959 | S. cerevisiae deletion strains, locus YJR075W, strain HOC1, hits give low values 1.03 | S. cerevisiae deletion strains, locus YKL009W, strain mrt4, hits give low values 1.01 | S. cerevisiae deletion strains, locus YKL068W, hits give low values 1 | S. cerevisiae deletion strains, locus YKL085W, strain MDH1 (second series), hits give low values 0.993 | S. cerevisiae deletion strains, locus YKL085W, strain MDH1, hits give low values 0.993 | S. cerevisiae deletion strains, locus YKL190W, strain CNB1, hits give low values 1.01 | S. cerevisiae deletion strains, locus YKR001C, strain vps1, hits give low values 0.999 | S. cerevisiae deletion strains, locus YLR039C, strain RIC1, hits give low values 1.05 | S. cerevisiae deletion strains, locus YLR058C, strain SHM2, hits give low values 1.01 | S. cerevisiae deletion strains, locus YLR102C, strain apc9, hits give low values 1 | S. cerevisiae deletion strains, locus YLR113W, strain HOG1, hits give low values 0.981 | S. cerevisiae deletion strains, locus YLR262C, strain YPT6, hits give low values 1.03 | S. cerevisiae deletion strains, locus YLR268W, strain sec22, hits give low values 1.01 | S. cerevisiae deletion strains, locus YLR330W, strain CHS5, hits give low values 1.02 | S. cerevisiae deletion strains, locus YLR342W, strain FKS1 (second series), hits give low values 0.986 | S. cerevisiae deletion strains, locus YLR371W, strain rom2, hits give low values 1 | S. cerevisiae deletion strains, locus YLR418C, strain cdc73, hits give low values 0.986 | S. cerevisiae deletion strains, locus YML016C, strain PPZ1, hits give low values 1.01 | S. cerevisiae deletion strains, locus YML032C, strain rad52, hits give low values 0.998 | S. cerevisiae deletion strains, locus YML124C, strain tub3, hits give low values 0.999 | S. cerevisiae deletion strains, locus YMR078C, strain ctf18, hits give low values 1.01 | S. cerevisiae deletion strains, locus YMR223W, strain ubp8, hits give low values 1.01 | S. cerevisiae deletion strains, locus YMR307W, strain GAS1, hits give low values 0.898 | S. cerevisiae deletion strains, locus YNL067W, strain RPL9B, hits give low values 1.03 | S. cerevisiae deletion strains, locus YNL183C, strain NPR1, hits give low values 0.953 | S. cerevisiae deletion strains, locus YNL233W, strain BNI4, hits give low values 1.05 | S. cerevisiae deletion strains, locus YNL250W, strain rad50, hits give low values 0.989 | S. cerevisiae deletion strains, locus YNL271C, strain bni1, hits give low values 0.988 | S. cerevisiae deletion strains, locus YNL298W, strain CLA4, hits give low values 0.981 | S. cerevisiae deletion strains, locus YNL307C, strain MCK1, hits give low values 1 | S. cerevisiae deletion strains, locus YNL322C, strain KRE1, hits give low values 1.02 | S. cerevisiae deletion strains, locus YNR052C, strain pop2, hits give low values 0.996 | S. cerevisiae deletion strains, locus YOL006C, strain TOP1, hits give low values 1.06 | S. cerevisiae deletion strains, locus YOL012C, strain htz1 1.19 | S. cerevisiae deletion strains, locus YOL147C, strain pex11, hits give low values 0.997 | S. cerevisiae deletion strains, locus YOR061W, strain CKA2, hits give low values 1.01 | S. cerevisiae deletion strains, locus YOR069W, strain VPS5, hits give low values 1.02 | S. cerevisiae deletion strains, locus YOR136W, strain idh2, hits give low values 1 | S. cerevisiae deletion strains, locus YOR144C, strain elg1, hits give low values 0.998 | S. cerevisiae deletion strains, locus YOR184W, strain ser1, hits give low values 0.998 | S. cerevisiae deletion strains, locus YOR231W, strain MKK1, hits give low values 1.04 | S. cerevisiae deletion strains, locus YOR316C, strain cot1, hits give low values 0.999 | S. cerevisiae deletion strains, locus YPL241C, strain CIN2, hits give low values 1.01 | S. cerevisiae deletion strains, locus YPL256C, strain CLN2, hits give low values 1.08 | S. cerevisiae deletion strains, locus YPR119W, strain clb2, hits give low values 1 | S. cerevisiae deletion strains, locus YPR141C, strain kar3, hits give low values 0.992 | S. cerevisiae deletion strains, locus YPR163C, strain tif3, hits give low values 0.994 | S. cerevisiae deletion strains, locus YPR167C, strain met16, hits give low values 1 | S. cerevisiae deletion strains, strain wtn01, hits give low values 0.995 | S. cerevisiae strains, strain wild type, hits give low values 1.02
